Reference: PubChem BioAssay (NCATS)
Several values for one entry are separate records, joined by “and”; a condition that tells them apart may be missing. Identical values can stand only once. Records with an inconclusive call do not appear. Activity calls are given as the source filed them. Unless noted, no rule for the calls is given here.

How the values were obtained:
[1] = qHTS profiling for inhibitors of Plasmodium falciparum (3D7) proliferation (AID 743322);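 also: infected erythrocytes exposed to compound for 72 h before lysis; 100% = DMSO vehicle wells and 0% = 0.29 µM artemisinin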; conditions: P. falciparum 3D7 proliferation; at 28.7 µM (top of the series)
In short: (§1)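 Parasite DNA was quantified by SYBR Green I fluorescence (ex 485, em 535 nm) after overnight lysis in saponin/Triton buffer at room temperature. Cultures at 0.3% parasitemia and 2.5% hematocrit were first exposed to compound for 72 h at 37 C; signals were normalised to artemisinin (0.29 uM) and vehicle wells.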

[2] = qHTS profiling for inhibitors of Plasmodium falciparum (DD2) proliferation (AID 743323); conditions: lower = more inhibition; at 28.7 µM (top of the series)
In short: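 1536-well qHTS; infected RBCs 0.3% parasitemia/2.5% Hct final; cpd 72 h 37 C 5% CO2; lysis buffer + SYBR Green I, o/n RT dark; FI 485/535; norm. to 0.29 uM artemisinin and DMSO, plate-stack corrected.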

[3] = qHTS profiling for inhibitors of Plasmodium falciparum (HB3) proliferation (AID 743324; active = well fitted curve in the direction sought with a large enough effect; an effect the other way counts as inactive or inconclusive;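 also: 100% = DMSO vehicle wells and 0% = artemisinin-treated control wells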); conditions: Plasmodium falciparum HB3 blood-stage proliferation; at 28.7 µM (top of the series)
In short: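 SYBR Green fluorescence (485 ex/535 em) of lysed cultures, incubated overnight at room temperature in the dark, quantifies parasite DNA. Infected erythrocytes at 0.3% parasitemia and 2.5% hematocrit were exposed 72 h; values normalized to DMSO and 0.29 uM artemisinin controls.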

[4] = qHTS profiling of the MIPE4 collection as inhibitors of Plasmodium falciparum (3D7) proliferation (AID 743344);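 also: scaled between DMSO vehicle wells and 0.29 µM artemisinin as full inhibition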; conditions: P. falciparum 3D7 in erythrocytes, SYBR Green DNA fluorescence, 72 h; at 28.5 µM (top of the series) unless noted
In short: as §1

[5] = qHTS profiling of the MIPE4 collection as inhibitors of Plasmodium falciparum (DD2) proliferation (AID 743345); conditions: P. falciparum Dd2 in erythrocytes, SYBR Green DNA, 72 h; at 28.5 µM (top of the series) unless noted
In short: as §1

[6] = qHTS profiling of the MIPE4 collection as inhibitors of Plasmodium falciparum (DD2) proliferation (Rep 2) (AID 743346); conditions: P. falciparum Dd2 in erythrocytes, SYBR Green DNA, 72 h; at 28.5 µM (top of the series) unless noted
In short: as §1

[7] = qHTS profiling of the MIPE4 collection as inhibitors of Plasmodium falciparum (HB3) proliferation (AID 743347);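 also: plate controls were DMSO vehicle wells for no effect and artemisinin wells for full effect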; conditions: P. falciparum HB3 in erythrocytes, SYBR Green DNA, 72 h; at 28.5 µM (top of the series) unless noted
In short: as §1

[8] = High-throughput drug toxicity screening in the BPDCN cell line Gen2.2 (AID 1224824); conditions: Gen2.2 BPDCN cells; at 45.8 µM (top of the series) unless noted;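 also: cells exposed to compounds for 48 h before reading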
In short: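 CellTiter-Glo luminescence after 48 h compound exposure of Gen2.2 cells; percent activity set with DMSO as 100% and bortezomib (9.2 uM final) as 0%. Cells seeded at 500 per well, RPMI + 10% FBS, 37 °C.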

[9] = High-throughput drug toxicity screening in the BPDCN cell line Cal-1 (AID 1224825); conditions: Cal-1 BPDCN cell viability, qHTS; at 45.8 µM (top of the series) unless noted
In short: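 CellTiter-Glo luminescence after 48 h compound exposure; percent activity scaled with DMSO as 100% and bortezomib (9.2 uM final) as 0%. Cal-1 cells seeded at 500/well in RPMI, 10% FBS, no phenol red.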

[10] = qHTS assay for measurement of the activity of small molecule inhibitors on Zika virus induced Caspase-3 activity in human iPSC derived neural progenitor cells (hNPCs) (AID 1224857; active = well fitted curve in the direction sought with a large enough effect; an effect the other way counts as inactive or inconclusive; also: nearly all actives have a fitted effect of over 65% in size; also: potency is read from the fitted curve at half-maximal effect)
In short: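 Quantitative HTS format: human iPSC neural progenitors, 1 h compound pretreatment, ZIKV 2 FFU/cell for 6 h at 37 C. Percent inhibition derived from luminescent caspase-3/7 signal between uninfected and infected controls.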

SMILES	remaining parasite growth % (stronger effect = lower value) [1] [%]	activity, percent of control [2] [%]	remaining proliferation (% of control), lower = more inhibition [3] [%]	parasite growth, % of DMSO control [4]	parasite growth remaining, % of DMSO control (lower = more inhibition) [5]	parasite growth, % of control (lower = inhibition) [6]	growth, % of control [7]	cell viability, % of control (lower = more cytotoxic) [8] [%]	viability (% of control) [9] [%]	Potency [10]
C[C@@H]1CCN(C(=O)CC#N)C[C@H]1N(C)c1ncnc2[nH]ccc12	89.8	90.1	56.2	72.5%	96.3%	93.5%	74.7%	52.4	110	
COC(=O)C1=CO[C@@H](O)[C@@H]2C(CO)=CC[C@@H]12				83%	85.9%	98.4%	91%	17.3	16.7	
CC[C@@]1(O)C[C@H](O[C@H]2C[C@H](N(C)C)[C@H](O[C@H]3C[C@H](O)[C@H](O[C@H]4CCC(=O)[C@H](C)O4)[C@H](C)O3)[C@H](C)O2)c2c(cc3c(c2O)C(=O)c2c(O)cccc2C3=O)[C@@H]1C(=O)OC				3.31%	4.79%	5.22%	2.06%	5.55	3.95	
CCCCCN(C)CCC(O)(P(=O)(O)O)P(=O)(O)O				92.2%	92.9%	114%	90.7%	125	102	
CC(C)(C)Cn1c(N)nc2ccc(-c3[nH]c(C(C)(C)C)nc3-c3ccc(F)cc3)nc21				11%	9.48%	16%	4.94%	207	59.3	
CC=CC[C@@H](C)C(=O)[C@H]1C(=O)N[C@@H](C(C)C)C(=O)N(C)CC(=O)N(C)[C@@H](CC(C)C)C(=O)N[C@@H](C(C)C)C(=O)N(C)[C@@H](CC(C)C)C(=O)N[C@@H](C)C(=O)N[C@H](C)C(=O)N(C)[C@@H](CC(C)C)C(=O)N(C)[C@@H](CC(C)C)C(=O)N(C)[C@@H](C(C)C)C(=O)N1C				90.9%	93.4%	107%	103%	62.3	37	
O=C1NC(=O)C(=Cc2ccc(-c3ccc(F)cc3)o2)S1				75.2%	93.7%	91.6%	75.6%	57.7	95.6	
COc1ccc(Cc2nccc3cc(OC)c(OC)cc23)cc1OC				5.44%	11.3%	18.7%	2.71%	47.4	96.9	
Cc1ccc(C(=O)Nc2cccc(C(F)(F)F)c2)cc1Nc1nc(-c2cccnc2)nc2c1cnn2C				7.71%	12%	27.1%	10.4%	6.02	3.12	
CC[C@]1(O)C[C@@H]2CN(CCc3c([nH]c4ccccc34)[C@@](C(=O)OC)(c3cc4c(cc3OC)N(C=O)[C@@H]3C45CCN4CC=C[C@](CC)([C@H]45)[C@@H](OC(C)=O)[C@]3(O)C(=O)OC)C2)C1 (some centres not stated)				5.87%	10.2%	16.2%	3.8%	15	51.8	
CC(C)C(=O)Oc1ccc(CO)cc1[C@H](CCN(C(C)C)C(C)C)c1ccccc1				37.9%	40.7%	20.1%	45.5%	126	102	
Clc1ccc(C(c2ccc(Cl)cc2)n2cc[n+](CC(OCc3ccc(Cl)cc3Cl)c3ccc(Cl)cc3Cl)c2)cc1 (configuration not stated)				6.19%	5.85%	17.2%	7.48%	1.6	3.49	
CC(C)OC(=O)CCCC=CC[C@@H]1[C@H](C=C[C@@H](O)COc2cccc(C(F)(F)F)c2)[C@H](O)C[C@@H]1O				23.8%	76.3%	33.1%	15.8%	286	63.7	
CC(=O)Oc1cc2c(s1)CCN(C(C(=O)C1CC1)c1ccccc1F)C2 (configuration not stated)				56.7%	95.5%	40.2%	57.5%	15.7	18.3	
O=C1c2c(O)cc(O)cc2O[C@H](c2cc(O)c(O)c(O)c2)[C@H]1O				85.4%	85.1%	78.7%	102%	112	123	
Cc1c(NC(=O)c2ccc(C(C)(C)C)cc2)cccc1-c1cn(C)c(=O)c(Nc2ccc(C(=O)N3CCOCC3)cc2)n1				5.68%	6.89%		5.53%	29.7	42.2	
N#CC(=C(N)Sc1ccccc1N)C(C#N)=C(N)Sc1ccccc1N				4.41%	12.1%	10.6%	5.29%	16.6	12.1	
Clc1ccc(CCC(Cn2ccnc2)Sc2c(Cl)cccc2Cl)cc1 (configuration not stated)				5.77%	6.42%	10.3%	3.43%	177	67.7	
CO[C@H]1C=CC=C(C)C(=O)NC2=CC(=O)C(NCCN(C)C)=C(C[C@@H](C)C[C@H](OC)[C@@H](O)[C@@H](C)C=C(C)[C@@H]1OC(N)=O)C2=O	-0.553	-0.115	-2.33	5.12%	6.82%	6.75%	6.65%	4.49	3.52	
COc1ccc(C2Sc3ccccc3N(CCN(C)C)C(=O)C2OC(C)=O)cc1 (configuration not stated)				68.8% and 96.6%	81% and 97.9%	33.4% and 89.9%	60.2% and 101%	150	90	

SMILES	remaining parasite growth % (stronger effect = lower value) [1] [%]	activity, percent of control [2] [%]	remaining proliferation (% of control), lower = more inhibition [3] [%]	parasite growth, % of DMSO control [4]	parasite growth remaining, % of DMSO control (lower = more inhibition) [5]	parasite growth, % of control (lower = inhibition) [6]	growth, % of control [7]	cell viability, % of control (lower = more cytotoxic) [8] [%]	viability (% of control) [9] [%]	Potency [10]
Clc1ccc(COC(Cn2ccnc2)c2ccc(Cl)cc2Cl)cc1 (configuration not stated)				5.45%	6.85%	9.72%	3.47%	115	70.1	
C[N+](C)(C)CC(=O)O				86.7%	96.1%	93.5%	85.2%	178	114	
O=c1c(-c2ccc(O)cc2)coc2cc(O[C@@H]3O[C@H](CO)[C@H](O)[C@H](O)[C@H]3O)ccc12				91.8%	97.7%	85.3%	104%	101	99.8	
Nc1nc(F)nc2c1ncn2[C@@H]1O[C@H](COP(=O)(O)O)[C@@H](O)[C@H]1O				27.2%	19.9%	10.9%	8.49%	97.6	12.5	
CCCCCNC(=O)N1CCC(CN(Cc2ccc(Cl)cc2)Cc2ccc([N+](=O)[O-])s2)C1 (configuration not stated)				60.8%	25.2%	30.3%	55.8%	15.7	44.4	
CC1(C)CCC2=C(O1)c1ccccc1C(=O)C2=O				22.8%	71%	21.7%	20.3%	4.24	4.06	
CS(=O)(=O)N(Cc1ccco1)CC(O)Cn1c2ccccc2c2ccccc21 (configuration not stated)				34.3%	12.4%	58.2%	16.4%	75.4	65.5	
O=c1cc(-c2ccc(O)cc2)oc2cc(O)cc(O)c12				7.22%	42.9%	6.57%	3.14%	8.72	4.48	
Oc1ccc(C2=Cc3ccc(O)cc3OC2)cc1				19.6%	34.7%	27.9%	24.6%	16.5	3.88	
O=c1cc(-c2ccccc2)oc2cc(O)c(O)c(O)c12				7.41%	24.2%	28.3%	6.52%	151	91.7	
O=c1c(-c2ccc(O)cc2)coc2cc(OC3O[C@H](CO)[C@H](O)[C@H](O)[C@H]3O)cc(O)c12 (some centres not stated)				57%	88.8%	65.7%	54%	74.8	37.3	
C=C1C(=O)[C@@]23C(CC[C@@H]1[C@H]2O)[C@@]12CO[C@]3(O)[C@@H](O)[C@@H]1C(C)(C)CC[C@@H]2O (some centres not stated)				33.5%	75.5%	18.4%	5.26%	2.66	2.13	
N[C@H](CSC(c1ccccc1)(c1ccccc1)c1ccccc1)C(=O)O				10.7%	86.8%	16.2%	4.68%	68.6	12	
CC(C)C[C@H](CC(=O)O)C(=O)N[C@@H](Cc1c[nH]c2ccccc12)C(=O)N[C@@H](C)c1ccccc1				79.9%	77.8%	57.5%	34.7%	161		inactive
C[N+]1(C)[C@@H]2CC(OC(=O)[C@H](CO)c3ccccc3)C[C@H]1[C@H]1O[C@@H]12 (some centres not stated)				93.9%		84.8%		112	130	
O=c1[nH]cnc2c1ncn2[C@H]1CC[C@@H](CO)O1				178%	97.1%		659%	93.2		inactive
COc1cc(N2CCC(N3CCN(C)CC3)CC2)ccc1Nc1ncc(Cl)c(Nc2ccccc2S(=O)(=O)C(C)C)n1	-0.393	0.218	-1.09	3.8%	7.75%	5.51%	7.64%	5.5		inactive
C[C@]12CCC3c4ccc(O)cc4CCC3C1CCC2=O (some centres not stated)				51.9%	75.4%	54.3%	66.9%	54		inactive
COc1cc2nc(-c3ccc(N4CCN(C)CC4)cc3)nc(NCCN3CCOCC3)c2cc1OC	-1.55	-0.313	-0.898	5.09%	4.83%	12.1%	2.87%	1.57		5.9 µM (active)
